The source of these data is PubChem BioAssay.

Unmarked numbers belong to inactive results. Calls of active or inactive are those of the source. Cut-off read from the data, not from the text of the source: active = inhibition above about 36%; inactive = the rest.

This experiment deals with transactivating tegument protein VP16 (Human herpesvirus 1). In words: compounds suppressing VP16-driven luciferase signal – cell-based, luminescence, single concentration, counter-screen for SRC2 inhibitor project (AID 652007). The following applies: cell-based VP16 transactivation luciferase reporter, at 8.9 µM, active compounds read high.
As usually defined, the inhibition is the drop in the measured response relative to a control, in per cent. As for `Cc1cc(C)n2c(Nc3ccc4c(c3)OCCO4)c(-c3cc4ccccc4o3)nc2n1`, the inhibition is -60.9%.

For `C#CCN(C[C@@H]1[C@@H](OC(=O)Nc2cccs2)[C@@H](OC(=O)Nc2cccs2)Cn2c(=O)ccc(=O)n21)S(=O)(=O)c1ccc(C)cc1`, the inhibition was 26.4%. `CC1=C(CO)C(=O)OC([C@@H](C)C2CC[C@H]3C4C[C@H]5O[C@]56[C@@H](O)C=CC(=O)[C@]6(C)C4CC[C@]23C)C1` (stereo partly drawn): the inhibition was 53.8% (active). For the compound `COc1ccc(-c2cc(-c3nc4ccccn4c3NCc3ccccc3)ccc2OC)cc1`, the inhibition was 96.8% (active). Take `CCN(CC)CCC(=O)N1C/C(=C/c2ccccc2)C(=O)/C(=C\c2ccccc2)C1`: the inhibition was 84.8% (active).

Take `COc1ccc(-c2noc(CCCC(=O)NC3CCCC3)n2)cc1`: the inhibition is 48.8% (active). As for `CN(C)c1ccnc2sc(C(N)=O)c(N)c12`, the inhibition is -0.64%.

As to `CNC(=O)c1cc(Oc2ccc(NC(=O)Nc3ccc(Cl)c(C(F)(F)F)c3)cc2)ccn1`, the inhibition is 29.9%.
